Data taken from PubChem BioAssay (Tox21).
Results filed as inconclusive are left out. A number with no mark means an inactive call. The call rests on the fitted dose curve; in most records, active means well fitted inhibition curve with a large enough effect in the signal ratio in the repeat runs (not every such curve was filed as active); inconclusive means weak or mixed curves, or effect the other way; inactive means no such curve, though single readings can be large or run the other way; the % refers to the signal ratio.

Target: Peroxisome proliferator-activated receptor delta (Homo sapiens) (UniProt Q03181)
Sequence (Q03181 whole entry, looked up): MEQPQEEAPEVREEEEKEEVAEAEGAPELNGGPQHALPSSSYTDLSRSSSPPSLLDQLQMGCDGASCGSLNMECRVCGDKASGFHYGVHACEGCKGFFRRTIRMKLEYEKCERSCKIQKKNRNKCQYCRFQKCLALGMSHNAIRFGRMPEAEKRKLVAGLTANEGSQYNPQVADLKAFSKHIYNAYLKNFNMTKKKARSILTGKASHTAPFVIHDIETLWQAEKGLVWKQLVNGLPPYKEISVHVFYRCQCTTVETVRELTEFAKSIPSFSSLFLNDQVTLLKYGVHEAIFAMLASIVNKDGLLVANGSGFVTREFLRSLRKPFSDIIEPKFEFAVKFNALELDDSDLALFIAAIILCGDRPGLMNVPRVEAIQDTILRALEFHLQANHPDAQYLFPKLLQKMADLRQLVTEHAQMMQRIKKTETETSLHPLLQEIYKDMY
Test: qHTS assay to identify small molecule antagonists of the peroxisome proliferator-activated receptor delta (PPARd) signaling pathway (AID 743215);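 further: cells stimulated with agonist L165041 at 300 nM final during compound exposure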
Settings: HEK293H PPARd-UAS-bla, beta-lactamase FRET ratio, antagonist, 17 h; series mostly up to 62 µM; ratio activity, negative = inhibition: at the top concentration
Description: U.S. Tox21 Program National Center for Advancing Translational Sciences [NCATS] NIH Chemical Genomics Center [NCGC] U.S. Environmental Protection Agency [EPA] National Institutes of Environmental Health Sciences [NIEHS] National Toxicology Program [NTP] U.S. Food and Drug Administration [FDA] Tox21 Assay Overview: The peroxisome proliferator-activated receptors (PPARs) are lipid-activated transcription factors of the nuclear receptor superfamily with three distinct subtypes namely PPAR alpha, PPAR delta (PPARd) and PPAR gamma. All these subtypes heterodimerizes with Retinoid X receptor (RXR) and have different physiological functions. […] To identify the compounds that inhibit PPAR-delta signaling, GeneBLAzer PPAR delta UAS-bla HEK293H cell line (Invitrogen, Carlsbad, CA, USA) containing a beta-lactamase reporter gene under the control of an Upstream Activator Sequence (UAS) was used to screen the Tox21 compound library.
Tox21 Assay Protocol Summary: PPARd-bla cells were dispensed at 3000 cells/5uL/well in 1536-well black wall/clear bottom plates using a Multidrop Combi (Thermo Fisher Scientific, Waltham, MA) dispenser. After the assay plates were incubated at 37 C and 5% CO2 for 5 h, 23 nL of compounds dissolved in DMSO, positive controls or DMSO only was transferred to the assay plate by a Pintool station (Kalypsys, San Diego, CA), followed by addition of 1ul L165041 (300 nM, final concentration in the wells). The assay plates were incubated at 37 C for 17 h, and then 1 uL of LiveBLAzerTM B/G FRET substrate was added using a Bioraptr Flying Reagent Dispenser (FRD) workstation (Beckman Coulter, Indianapolis, IN, USA). The assay plates were incubated at room temperature for 2 h and fluorescence intensity was measured by an Envision plate reader (PerkinElmer, Shelton, CT).
On the % scale 0 is the no-effect control and ±100 the full control effect.

Row | SMILES | ratio activity, negative = inhibition
1 | CCN(CC)CCc1nc(-c2ccccc2)no1 | -2.25%
2 | Cc1ccc2c(ccc3ccccc32)c1 | -7.15% [at 80.4 µM]
3 | CCOC(=O)C1=NN(c2ccccc2)C(=O)C1 | 6.58%
4 | CCCC(=O)OCC | -20.6%
5 | COc1ccc2[nH]c(S(=O)Cc3ncc(C)c(OC)c3C)nc2n1 (stereo not given) | 7.34%
6 | CC(=O)SCc1ccco1 | 0.931%
7 | O=C(C(=O)c1ccc(Br)cc1)c1ccc(Br)cc1 | -5.13% [at 28.9 µM]
8 | Cc1ccc(C(N)=O)cc1N | 15.4%
9 | CCCCOC(=O)c1ccccc1C(=O)OCC(CC)CCCC (stereo not given) | -17.9%
10 | CCCc1ccccc1 | 5.66%
11 | O=C1Nc2cc(Cl)ccc2Oc2ccccc21 | 2.85%
12 | O=c1[nH]cnc2ccccc12 | -4.11% [at 80.4 µM]
13 | O=C(NN1CCCC1)NS(=O)(=O)c1ccc(Cl)cc1 | -7.52%
14 | CCN(CC)CCNC(C(=O)OCCC(C)C)c1ccccc1 (stereo not given) | -2.1%
15 | CCCCCCCCCC(=O)OCC | 2.5%
16 | CC(C)c1ccc2c(C(C)C)cc(C(C)C)c(S(=O)(=O)O)c2c1 | -2.34% [at 80.4 µM]
17 | CC(=O)/C(C)=C/C1C(C)=CCCC1(C)C (stereo not given) | -1.47%
18 | CC(C)(Oc1ccc(Cl)cc1)C(=O)OCCCOC(=O)C(C)(C)Oc1ccc(Cl)cc1 | 12.4%
19 | Cc1ccc(O)c([C@H](CCN(C(C)C)C(C)C)c2ccccc2)c1 | -2.86%
20 | Cc1ccc(C(C)c2ccc(C)c(C)c2)cc1C | -4.68%

Row | SMILES | ratio activity, negative = inhibition
21 | CN(C)CCCOc1nn(Cc2ccccc2)c2ccccc12 | -19.9%
22 | CC[C@@H]1C[C@H](N(Cc2cc(C(F)(F)F)cc(C(F)(F)F)c2)C(C)=O)c2cc(C(F)(F)F)ccc2N1C(=O)OC(C)C | -0.0329%
23 | CCCCCCCCCCCCCCCBr | 2.01%
24 | O=C(O)c1cn(C2CC2)c2cc(Cl)c(F)cc2c1=O | 12.4%
25 | Cc1occc1S | -2.05%
26 | CCN(CC)C(C)=O | 0.0956% [at 80.4 µM]
27 | COc1ccc([C@@H]2Sc3ccccc3N(CCN(C)C)C(=O)[C@@H]2OC(C)=O)cc1 | -1.99%
28 | CNCC[C@@H](Oc1ccccc1C)c1ccccc1 | 1.86%
29 | N#CCCNCCC#N | 0.566% [at 80.4 µM]
30 | c1ccc(OCc2ccc(CCCN3CCOCC3)cc2)cc1 | 0.565%
31 | CC(=O)CC(=O)c1ccccc1 | 0.853% [at 80.4 µM]
32 | CC(C)(C)c1ccc(S)cc1 | 1.51%
33 | CCCCOc1ccc(CC(=O)NO)cc1 | -17.5%
34 | CC(=O)OC/C=C/c1ccccc1 | -7.18%
35 | CC(C(=O)O)c1ccc(C(=O)c2ccccc2)s1 (stereo not given) | -0.671%
36 | CCOc1nc2cccc(C(=O)O)c2n1Cc1ccc(-c2ccccc2-c2nn[nH]n2)cc1 | -6.45%
37 | O=C(Cl)c1c(Cl)cccc1Cl | 13.7% [at 80.4 µM]
38 | CC(O)C1CCCCC1 (stereo not given) | 11.7%
39 | O=CNc1ccccc1 | 1.85% [at 80.4 µM]
40 | CC(C)c1ccccc1C(C)C | 5.82%
